Only some compounds are listed: those with a hit (about 1% of all), similar ones and a draw of the others.
TrxR1 substrate: is turned over as a substrate by rat TrxR1. 0.01% of 390,000 active. purified TrxR1 substrate turnover, NADPH consumption readout. AID 588456. O89049. Potency, µM (highest dose often 114 µM), without a hit: top-dose activity change, negative = substrate turnover; also: nearly all actives have a fitted effect of over 50% in size
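Rat TrxR1, dispensed at 90 nM, was prereduced with 400 uM NADPH (final) for 5 min at ~22 deg C, then incubated with compound 15 min before 400 uM selenite. A first-read NADPH fluorescence drop versus no-compound background flagged substrates.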
USP2a block: inhibitors of human ubiquitin-specific protease USP2a; O75604; 0.01% of 330,000 active; Potency, µM (doses to about 38.3 µM), inactives show at the top dose activity change, negative = inhibition, usual class: inhibitors; USP2 core, Ub-CHOP2 coupled fluorogenic reporter, 485/531;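 also: plate controls were DMSO wells for no effect and full inhibition by NEM control for full effect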
Target sequence (O75604 whole entry, looked up): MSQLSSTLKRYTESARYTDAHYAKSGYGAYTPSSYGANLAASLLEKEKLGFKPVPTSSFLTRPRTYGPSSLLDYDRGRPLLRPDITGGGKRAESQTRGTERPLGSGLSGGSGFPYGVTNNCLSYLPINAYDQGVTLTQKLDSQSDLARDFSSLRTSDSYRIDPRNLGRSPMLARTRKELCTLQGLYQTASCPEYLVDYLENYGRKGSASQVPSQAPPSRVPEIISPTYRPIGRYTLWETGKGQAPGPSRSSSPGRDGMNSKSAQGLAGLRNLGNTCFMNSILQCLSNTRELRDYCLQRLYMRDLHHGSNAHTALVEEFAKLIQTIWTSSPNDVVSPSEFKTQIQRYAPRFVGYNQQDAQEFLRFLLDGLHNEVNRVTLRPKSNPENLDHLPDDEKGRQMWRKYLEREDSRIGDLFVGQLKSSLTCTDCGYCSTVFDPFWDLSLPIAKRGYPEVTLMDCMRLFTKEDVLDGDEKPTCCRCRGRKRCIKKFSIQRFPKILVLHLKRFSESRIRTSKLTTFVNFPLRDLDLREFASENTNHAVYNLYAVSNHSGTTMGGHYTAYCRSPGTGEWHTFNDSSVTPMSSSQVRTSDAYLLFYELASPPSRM
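Deubiquitinase activity read as fluorescence (485/531 nm) after Ub-CHOP2 cleavage activates the enterokinase reporter on its substrate; USP2 core 10nM, Ub-CHOP2 and substrate 25nM each, 30min compound preincubation then 60min RT; data normalized to NEM, curves fitted.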
GALK inh: inhibitors of human galactokinase; P51570; Purified GALK, Kinase-Glo residual ATP luminescence; Potency, µM (top dose mostly 57.5 µM), for inactives: at the top dose activity change, negative = inhibition, most hits filed as inhibitors; 0.007% of 270,000 active
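Human GALK (5 nM) with 35 uM ATP and 100 uM galactose in 20 mM HEPES pH 8.0, 5 mM MgCl2, 60 mM NaCl, 1 mM DTT, 0.01% BSA. After 1 h at room temperature, leftover ATP was read by Kinase-Glo Plus luminescence.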
TrxR1 inh: inhibitors of rat thioredoxin reductase 1 | O89049 | recombinant rTrxR1, NADPH fluorescence consumption, selenite substrate | Potency, µM (series often up to 114 µM), for the others: at the highest dose activity change, negative = inhibition, most hits filed as inhibitors | 1% of 390,000 active | AID 588453; also: nearly all actives have a fitted effect of over 65% in size
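Rat TrxR1 (90 nM in the dispensed reagent) was pre-reduced with 400 uM NADPH for 5 min at room temperature, then incubated with compound for 15 min. After 400 uM selenite was added, NADPH fluorescence (Ex 340/Em 450 nm) was followed for 8 min.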
RGS4 inh: blocks human RGS4-accelerated GTP hydrolysis | Transcreener GDP fluorescence polarization, RGS4-accelerated GTP hydrolysis | AID 504845 | P49798 | Potency, µM (titrated, usually from 114 µM), for inactives: at the top dose activity change, negative = inhibition, usual class: inhibitors | 0.039% of 390,000 active; also: nearly all actives have a fitted effect of over 75% in size
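MLSMR compounds (23 nl, pin-transferred) preincubated 10 min at room temperature with a 500nM (2x) first reagent, then RGS4 at 900nM (2x) plus Transcreener GDP mix added; fluorescence polarization (620/688 nm) read before and after 90 min at 30 °C.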
Eya2 inh: inhibitors of human Eya2 phosphatase activity | O00167 | recombinant Eya2, OMFP fluorescence dephosphorylation (OMFP is methylfluorescein phosphate) | Potency, µM (doses to about 76.9 µM), for inactives: at the highest dose activity, negative = inhibition, actives largely listed as inhibitors | 0.006% of 330,000 active
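Eya2 protein (added as 0.2 uM solution) was preincubated with compound for 10 min at ambient temperature in 50 mM HEPES pH 7.5, 50 mM NaCl, 5 uM MgCl2, 0.05% BSA, 1 mM DTT. OMFP (added at 50 uM) then reacted 10 min; fluorescence read at 485/525 nm.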
An asterisk follows results filed as active; ? = inconclusive; . = not tested or not shown; [ ] = dose if it differs, or a comment. Calls follow the shape of the dose curve; as a rule, active = well fitted curve in the direction sought with a large enough effect; inconclusive = small, poorly fitted or top-dose-only effect, or another doubt; inactive = no such curve, though single readings can be large; an effect the other way counts as inactive or inconclusive. Unless noted, % is scaled to controls: 0 for no effect and ±100 for the full control effect; potency is read from the fitted curve at half-maximal effect.

SMILES | TrxR1 substrate | USP2a block | GALK inh | TrxR1 inh | RGS4 inh | Eya2 inh
COc1ccc(C2(CNC(=O)/C=C\c3ccco3)CCCC2)cc1OC | -1% | 1% | 0% | 10µM* | ? | 12%
CCC(=O)N(CCC(c1ccco1)c1ccccc1OC)Cc1cccs1 (stereo not drawn) | 3% | 5% | 4% | 35µM* | -53% | -13%
Cc1ccccc1NS(=O)(=O)c1cc(C(=O)NCc2ccco2)ccc1C | 3% | -1% | 0% | -47%[57.1 µM] | -8% | 9%
CN(C)c1ccc(/C=C2\C=Nc3ccccc32)cc1 | -5% | . | . | 6% | . | .
COc1ccc(CNc2ccccc2)cc1Br | -6% | 2% | -1% | 13% | -23% | 6%
COc1cc(OC)c(/C=C/c2nccc3ccccc23)c(OC)c1 | -13% | . | . | -1% | . | .
Cc1nc(N2CCN(C)CC2)c2sc(=S)n(-c3ccccc3)c2n1 | 7%[57.1 µM] | 3% | -1% | 16%[57.1 µM] | -16% | 2%
CCCNC(=O)c1nnsc1S(=O)c1ccc(Cl)cc1 (stereo not drawn) | 6%[57.1 µM] | 2% | 11% | 0.56µM* | ? | -11%
C=C(/C=C/c1ccc(N(C)C)cc1)c1nc2ccccc2s1 | -9% | . | . | -19% | . | .
Cc1ccc(NC(=O)c2cc(NC(=O)c3ccco3)ccc2N2CCOCC2)cc1 | 3% | 3% | 0% | -3% | 23% | 25%
CCN1CCN(C(c2ccccc2Cl)c2c(O)cc(C)n(Cc3ccco3)c2=O)CC1 (stereo not drawn) | 3%[57.1 µM] | . | . | 8.9µM* | -1% | .
COc1ccc(CNC(=O)C2CCC(=O)N(CC3CCCCC3)C2)cc1 (stereo not drawn) | 4% | 3% | 0% | 3% | -4% | -3%
Cc1ccc(-c2nc(CS(=O)CC(=O)N3CCN(c4ccccc4)CC3)c(C)o2)cc1 (stereo not drawn) | -1% | 2% | -3% | -9% | -19% | -4%
N#CC(C#N)=Cc1ccc(OCC(=O)N2CCOCC2)cc1 | -5% | 3% | 4% | 16µM* | ? | -10%
COC1=CC(=O)C=C(OC)C1=O | -23% | . | . | 32µM* | -68% | .
CS(=O)(=O)c1ccc(C(=O)Nc2nc(-c3ccco3)c(-c3ccco3)s2)cc1 | -20% | ? | . | 14µM* | ? | 9%
CS(=O)(=O)Nc1cccc(-c2cn3c(n2)SCC3)c1 | -12% | 1% | 0% | 32µM* | ? | -16%
O=C(COC(=O)c1ccc([N+](=O)[O-])o1)NC1CCCC1 | -2% | 2% | . | ? | -15% | -5%
COc1cc(/C=N/NC(=O)c2cc(-c3ccco3)nc3ccccc23)cc(OC)c1O | 0%[57.1 µM] | 0% | . | 13µM* | -62%[56.9 µM] | ?
CCOc1ccc(C(=O)CC(Sc2ccc(C)cc2)C(=O)O)cc1 (stereo not drawn) | -10%[57.1 µM] | 0% | 1% | 22%[57.1 µM] | ? | 13%
O=C(NCC(c1ccco1)S(=O)(=O)c1ccc(Cl)cc1)c1ccccc1F (stereo not drawn) | 4%[57.1 µM] | . | . | 14µM* | 6% | .
COc1cccc(NC(=O)c2nc(S(C)(=O)=O)ncc2Cl)c1 | 6% | 4% | 14% | 8.9µM* | ? | 2%
CCCCC/C=C\C/C=C\CCCCCCCC(N)=O | . | . | . | . | 24µM* | .
CNc1ccc(/C=C2\C=Cc3ccccc32)cc1OC | -11% | . | . | -23% | . | .
CCCc1ccc(/C=C2\C(=O)c3ccccc3C(O)=C2C(=O)OCC)cc1 | . | 1% | -3% | . | . | -27%
C=CCn1c(SCC(=O)N2CCOCC2)nc2scc(-c3ccco3)c2c1=O | -11% | -1% | 6% | 45µM* | ? | -4%
COc1ccc2cc(C3CC(c4ccco4)=NN3S(C)(=O)=O)c(Cl)nc2c1 (stereo not drawn) | 1% | 1% | -2% | 50µM* | ? | 2%
Clc1ccc(-c2csc3ncnc(Sc4nnnn4C4CC4)c23)cc1 | 8%[0.0914 µM] | . | . | 7% | . | .
CC(C)(C)n1ncc2c(=O)n(Cc3ccc(Cl)c(OC(F)(F)F)c3)cnc21 | -4% | . | . | 11%[57.1 µM] | . | .
